# Assay outcomes deposited in PubChem BioAssay by The Scripps Research Institute Molecular Screening Center.
# Rows were chosen to be rich in hits. Some 3.4% of all compounds tested hit in one or more screens of this group.
# GPR151 activ: activators of human GPR151, primary screen, cell-based, PathHunter beta-arrestin, luminescence. AID 1508602, 2020. G-protein coupled receptor 151 (Homo sapiens), Q8TDV0. PathHunter beta-arrestin GPR151 cells. activation, % at 11.2 µM. 650,000 tested, 1% active; in the data active = activation above about 4.9%
# MITF primary: MITF inhibitors, primary screen, biochemical, AlphaScreen, human; Microphthalmia-associated transcription factor (Homo sapiens), O75030; inhibition, % at 2.6 µM; AlphaScreen MITF homodimerization, bead proximity signal; AID 1259374, 2018; 650,000 tested, 0.91% active; in the data active = inhibition above about 50%
# FBW7 act: FBW7 E3 ligase activators, primary screen, biochemical, AlphaScreen, human; 650,000 tested, 0.13% active; normalized activity (activation), % at 26.1 µM; AlphaScreen FBW7–phospho-cyclin E peptide binding, activator screen; in the data active = normalized activity above about 1.9%;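 note: purified mutant Fbw7 with reduced substrate affinity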
# TEAD-YAP inh: TEAD-YAP interaction inhibition, primary screen, TEAD-YAP interaction inhibitor project, luminescence, HEK-TIYL cells; TEAD-Gal4/YAP UAS-luciferase luminescence; inhibition, % at 9.12 µM; 640,000 tested, 1.4% active; AID 1259422, 2018; in the data active = inhibition above about 32%
# GPR151 confirm: GPR151 activators, triplicate retest, confirmation, cell-based, PathHunter beta-arrestin, luminescence; activation, % at 11.2 µM; GPR151 PathHunter beta-arrestin cells, 90 min; % of EA-reagent control over plate median; shares compounds with GPR151 activ; 6,700 tested, under 10 active;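 active = mean percent activation across replicates above the confirmation screen cutoff of 4.91%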
# GPR119 ag: GPR119 activators in beta-arrestin cells, counter-screen for GPR151 activator project, cell-based, PathHunter beta-arrestin, luminescence, triplicate. shares compounds with GPR151 activ. 90 min; 0 = compound-well median, 100 = enzyme-acceptor control. activation, % at 11.2 µM. 6,700 tested, 0.3% active. AID 1508611, 2020;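 active = mean percent activation in the counterscreen above 29.09%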;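 note: counterscreen on off-target GPR119 to flag nonselective hits from the GPR151 activator screen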
# Target sequence (Q8TDV5 whole entry, looked up): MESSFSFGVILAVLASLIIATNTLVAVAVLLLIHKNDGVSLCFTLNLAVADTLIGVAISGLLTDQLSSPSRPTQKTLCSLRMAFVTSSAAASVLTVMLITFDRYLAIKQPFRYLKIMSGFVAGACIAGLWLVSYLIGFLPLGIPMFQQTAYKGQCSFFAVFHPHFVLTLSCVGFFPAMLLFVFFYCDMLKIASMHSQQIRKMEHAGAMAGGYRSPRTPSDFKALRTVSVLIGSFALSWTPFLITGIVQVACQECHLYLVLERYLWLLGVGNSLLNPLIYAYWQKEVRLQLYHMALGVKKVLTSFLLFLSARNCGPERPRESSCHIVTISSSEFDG
# A number is an active result; - = inactive; . = not tested or not shown; ! = repeats disagree.
SMILES,GPR151 activ,MITF primary,FBW7 act,TEAD-YAP inh,GPR151 confirm,GPR119 ag
CCOC(=O)c1ccc(NC(=O)CSc2ccc(Br)cc2)cc1,7.9,-,-,-,-,-
CCc1nnc(NN2C(=O)c3ccccc3C2(O)c2ccc(Cl)cc2)s1 (stereo unspecified),-,-,-,-,.,.
Cc1cccc(Cl)c1OCCOCCNC(C)(C)C,-,-,-,-,.,.
COc1ccc(-c2nc3cc(Cl)ccc3o2)cc1OC,5.8,-,-,-,-,-
COc1ccccc1OC1OC2COC(c3ccco3)OC2C(O)C1NC(C)=O (stereo unspecified),15,-,-,-,-,-
Cc1nc2c(c(=O)[nH]1)CN(C(=O)C1(c3cccc(F)c3)CCCC1)CC2,6.5,-,-,-,-,-
O=S(=O)(NCc1cccnc1)c1ccc(Cl)cc1,-,-,-,-,.,.
CC1=NN(c2ccc(Br)cc2)C(=O)/C1=C/c1ccc(C)s1,7.5,-,-,-,-,-
Cn1cccc1C(=O)NC(=O)CSc1cccc[n+]1[O-],4.9,-,-,-,-,-
COc1ccc(S(=O)(=O)N(CC(=O)NCCSCc2ccc(Cl)cc2)c2ccc(C)cc2)cc1OC,-,-,-,-,.,.
NC(=O)c1cc2cc(Cl)ccc2oc1=Nc1ccccc1,5.8,-,-,-,-,-
COc1cccc2sc(=NC(=O)c3cccc(Cl)c3)n(C)c12,-,-,-,-,.,.
O=C(CN1CCC(O)CC1)N1c2ccccc2Sc2ccc(C(F)(F)F)cc21,8.4,-,-,-,-,-
CCOC(=O)C1=C(C)N=c2s/c(=C/c3ccc(Cl)cc3Cl)c(=O)n2C1c1cccs1 (stereo unspecified),-,-,-,-,.,.
COc1ccc(CCNC(CC(=O)Nc2ccc(Oc3ccccc3)cc2)C(=O)O)cc1 (stereo unspecified),-,-,-,-,.,.
COc1cccc(-n2nnc3c(N4CCN(S(=O)(=O)c5cc(F)ccc5F)CC4)ncnc32)c1,6.0,-,-,-,-,-
CNS(=O)(=O)c1ccccc1Nc1cc(NC(=O)Cc2ccc(OC)cc2)ncc1C(F)(F)F,11.1,-,-,93.0,-,-
CN1CCN(c2cc(-c3cn[nH]c3)ccc2NC(=O)Cc2cccc(Cl)c2)CC1,5.2,-,-,-,6.6,54
COc1oc(-c2ccc(C)cc2)nc1C(F)(F)F,-,-,-,-,.,.
COc1cccc(-c2noc(C3CCCN(C(=O)c4ccc(Br)cc4)C3)n2)c1 (stereo unspecified),-,-,-,-,.,.
COc1cc([N+](=O)[O-])cc2cc(C(=O)NC(C)(C)CC(C)(C)C)c(=O)oc12,-,-,-,-,.,.
O=C(OCc1ccc(Br)cc1)c1ccc(N2CCCC2=O)cc1,7.3,-,-,-,-,-
Cn1cc(-c2ccc3cnc(Nc4ccc(-c5ccc(N6CCOCC6)nc5)cc4)nc3c2Cl)cn1,-,-,-,-,.,.
Cc1ccnc(NC(=O)COc2ccc(Cl)c(C)c2)c1,-,-,-,-,.,.
Cc1c(NC(=O)c2cc(-c3ccc(Cl)c(Cl)c3)on2)c(=O)n(-c2ccccc2)n1C,8.5,-,-,-,-,-
SMILES,GPR151 activ,MITF primary,FBW7 act,TEAD-YAP inh,GPR151 confirm,GPR119 ag
CCC(C)C1N=C2c3ccccc3N=C(SCC(=O)N3CC(C)CC(C)C3)N2C1=O (stereo unspecified),11.8,-,-,-,-,-
CCCc1ccc(C(=O)/C=C/N(C)C)cc1,5.7,-,-,-,-,-
O=C(O)c1cc(-c2ccc(/C=C3\Sc4ccccc4C3=O)o2)ccc1Cl,-,-,-,-,.,.
Cc1nc2nc(SCC(=O)NC3CCCCC3)nn2c(C)c1Cc1c(F)cccc1Cl,6.4,-,-,-,-,-
COc1ccc(C2C(C#N)=C(N)N(c3ccc(Cl)cc3)C3=C2C(=O)CCC3)cc1 (stereo unspecified),-,-,-,-,.,.
O=C(Nc1sc2c(c1C(=O)O)CCC2)c1ccc(Br)cc1,-,-,-,-,.,.
COc1cc(CN2CCCCCC2)c([N+](=O)[O-])cc1OC,-,-,-,-,.,.
COc1ccccc1N(CC(=O)Nc1ccccc1C(=O)NCC(C)C)S(C)(=O)=O,13.4,-,-,-,-,-
CCOC(=O)c1ccc(COC(=O)c2cc(Br)ccc2NC(C)=O)cc1,6.3,-,-,-,-,-
COc1ccc(O)c(C2=NCCNC(C(F)(F)F)=C2)c1,-,-,-,-,.,.
COC(=O)c1ccc2c(=O)n(CCc3ccc(S(N)(=O)=O)cc3)c(SCc3c(F)cccc3F)nc2c1,16,-,-,-,-,-
COC(=O)[C@H]1CN(C(=O)c2cnn(C(C)C)c2)C[C@@H]1c1ccc(F)cc1,5.7,-,-,-,-,-
CCN(C(=O)c1ccco1)c1nc2c(s1)CCc1oc(C)cc1-2,-,-,-,-,.,.
CCC(C)NCCOc1ccccc1C (stereo unspecified),-,-,-,-,.,.
COC(=O)c1ccccc1NC(=O)CN(c1ccccc1OC)S(C)(=O)=O,-,-,-,-,.,.
COC(=O)c1sccc1NC(=O)c1cccc2c1SCCC2=O,-,-,-,-,.,.
Cc1c(NC(=O)c2ccc(OCc3c(F)cccc3Cl)cc2)c(=O)n(-c2ccccc2)n1C,8.3,-,-,-,-,-
COc1ccc(COCC(O)CN2CCN(C(C)=O)CC2)cc1 (stereo unspecified),-,-,-,-,.,.
Cc1ccc(C(=O)C2=C(O)C(=O)N(CCN3CCOCC3)C2c2ccccn2)o1 (stereo unspecified),7.9,-,-,-,-,-
O=C(Nc1cccnc1)c1cccs1,8.9,-,-,40,-,-
CCC(C)(C)c1ccc(OCCOCCn2cc([N+](=O)[O-])nc2C)c(C(C)(C)CC)c1,5.6,-,-,-,-,-
O=C(C1CCN(Cc2ccccc2F)CC1)N1CCc2ccccc2C1,-,-,-,-,.,.
COc1ccc(/C=C(\C#N)C(=O)NCc2cccnc2)cc1OC,6.0,-,-,-,-,-
CN(CC(=O)c1ccc2cc[nH]c2c1)Cc1ccccc1,5.3,-,-,-,-,-
O=C(CSc1ccc(F)cc1)Nc1ccc(Cl)c(N2CCCS2(=O)=O)c1,12,-,-,-,-,-
Cc1cc(C(=O)OC(C)C)c2cc(Br)ccc2n1,-,-,-,-,.,.
O=C(CN1CCN(Cc2ccc(Cl)cc2)C1=O)NCC1CCCO1 (stereo unspecified),-,-,-,-,.,.
COc1ccc(Nc2nc(-c3c[nH]c4ccccc34)cs2)cc1,5.4,-,-,-,-,-
CC(=O)OC1C2CC(C1I)C(C(F)(F)F)(C(F)(F)F)N2 (stereo unspecified),-,-,-,-,.,.
